# Measured values reported in paper PMC4552634, “A New Set of Chemical Starting Points with Plasmodium falciparum Transmission-Blocking Potential for Antimalarial Drug Discovery” (PLoS ONE, 2015).
# About 3,200 (25%) of roughly 13,000 compounds showed an effect of 50% or more. This is one part of the list.
# System: P. falciparum stage V gametocytes
# Design: BacTiter-Glo ATP luminescence viability of purified stage V gametocytes in 384-well plates, per cent inhibition versus DMSO
# Conditions: 48 h, 5 µM; inhibitor
row,Structure (SMILES),% Inhibition
1,CCCOc1cc(Cc2cnc(N)nc2N)cc(OC)c1OC [TCMDC-137661],3.215%
2,c1cncc(CNc2ncc(-c3ccsc3)c(-c3nccs3)n2)c1 [TCMDC-125368],23.89%
3,Cc1ccc(NC(=S)N2CCCN(CCCCCNC(=O)/C=C/c3ccc(Cl)c(Cl)c3)CC2)cc1Cl [TCMDC-135895],-0.4693%
4,C=C[C@H]1CN(CCCCCCC)CC[C@H]1CCN(C)c1ccnc2ccc(OC)cc12.O=C(O)C(=O)O [TCMDC-139276],8.689%
5,COc1ccc(Cl)cc1NC(=O)C(C)Nc1ccc(-c2ccccc2)cc1 (stereo not drawn) [TCMDC-123559],-53.48%
6,COc1cccc(CNC(=O)c2ccnc(-c3cccc(CN(C)C4CCN(C)CC4)c3)c2)c1 [TCMDC-134500],23.23%
7,O=C(Nc1ccc(Cl)c(Cl)c1)N[C@H]1CCN(CCCCCNC(=O)C2CC2c2ccc(Cl)c(Cl)c2)C1 (some centres unmarked) [TCMDC-136266],-8.426%
8,CCN(c1ccccc1)S(=O)(=O)c1ccc(NC(=O)c2cc(-c3cc(C)ccc3O)n[nH]2)cc1 [TCMDC-124308],51.8%
9,COc1cc(NC(=O)c2cc([N+](=O)[O-])ccc2NC(=O)CNC2CCCC(C)C2C)cc(OC)c1 (centres unmarked) [TCMDC-125300],-31.14%
10,CC(C)(C)C(=O)N1CCN(c2ccc([N+](=O)[O-])c(NC3CC3)c2)CC1 [TCMDC-123687],84.84%
11,O=C(NC1CC1)c1cnc(N2CCC(Oc3ccc(Cl)cc3)CC2)c(Cl)c1 [TCMDC-134040],28.34%
12,COc1ccccc1N1CCN(Cc2cc(C(C)C)c(C)cc2O)CC1 [TCMDC-124541],-1.392%
13,NC(N)=NC(=O)Nc1cc(Cl)c(Cl)c(Br)c1 [TCMDC-137463],-17.34%
14,O=c1[nH]c2ccc3[nH]cccc3c2c1C=Nc1ccc(N2CCN(CCO)CC2)cc1 [TCMDC-138634],-29.23%
15,Fc1ccc2[nH]c(-c3cccc(-c4cccc(CNCc5cnn(-c6ccccc6)n5)c4)c3)nc2c1.O=C(O)C(F)(F)F [TCMDC-132976],-2.641%
16,COc1ccc(NCCCNc2ccnc3ccccc23)cc1 [TCMDC-139253],-97.14%
17,COc1cc(C(=O)N2CCOC(CCN3CCC(c4ccc(Cl)cc4)CC3)(c3ccc(Cl)c(Cl)c3)C2)cc(OC)c1OC (centres unmarked) [TCMDC-135566],-3.164%
18,COc1cc(OC)c(NC(=O)C2c3ccccc3C(=O)N(C)C2c2cccs2)cc1Cl (stereo not drawn) [TCMDC-125447],95.47%
19,Cc1[nH]cnc1-c1cccc(NC(=O)c2cc3ccccc3s2)c1 [TCMDC-140418],-4.001%
20,Cc1ccc(NS(=O)(=O)c2ccc(-c3ccccc3)cc2)c(Cn2cnc(N3CCCNCC3)cc2=O)c1 [TCMDC-133150],3.416%
21,CC(C)(C)OC(=O)C1CCCN(Cc2ccc(-c3cccc(-c4nc5ccccc5[nH]4)c3)cc2)C1.O=C(O)C(F)(F)F (centres unmarked) [TCMDC-132560],11.65%

row,Structure (SMILES),% Inhibition
1,COc1ccc(CN(C)Cc2ccc(NC(=O)c3cccc4c(=O)c5cccc(C)c5[nH]c34)cc2)cc1OC [TCMDC-131852],2.818%
2,CCN(C(=O)CSc1cc(C)c2cc(C)cc(C)c2n1)C1CCS(=O)(=O)C1 (centres unmarked) [TCMDC-123568],-6.938%
3,Cc1c(CNCCCNc2nc3ccccc3[nH]2)sc(C(F)F)c1Br [TCMDC-141323],13.37%
4,O=C(NC1CCCCN(Cc2ccccc2O)C1)c1ccc(Cl)c(Cl)c1 (centres unmarked) [TCMDC-141736],-19.06%
5,Cc1[nH]c(C)c(-c2ccc(Oc3ccc(OC(F)(F)F)cc3)cc2)c(=O)c1I [TCMDC-137387],20.63%
6,CCCCC(=O)Nc1ccc(Nc2nc(C)cc(N3CCCC3)n2)cc1 [TCMDC-124717],46.79%
7,Cc1cc(N[C@@H](Cc2ccccc2)C(=O)NCCOc2ccccc2)nc(NCCOc2ccccc2)n1 [TCMDC-134759],76.97%
8,Nc1nccc2ccc(-c3ccc4nccn4c3)cc12 [TCMDC-133425],49.74%
9,Cc1ccc(NS(=O)(=O)c2cccs2)cc1-c1cccc(C(=O)Nc2ccc(F)cc2)c1 [TCMDC-133590],-57.86%
10,COc1ccc(C(=O)O)cc1OCc1ccccc1 [TCMDC-125534],4.056%
11,OC(CNCc1ccccc1OC(F)F)c1cccc(C(F)(F)F)c1 (stereo not drawn) [TCMDC-140395],21.35%
12,CC[C@H]1CN2CC[C@@H]1C[C@H]2[C@H](O)c1cc(N2CCC(C(N)=O)CC2)nc2ccc(OC)cc12 [TCMDC-141441],-22.84%
13,Cn1cnc(-c2ccc3c(c2)CCN(CCC2CCC(NC(=O)/C=C/c4ccc(F)cc4)CC2)CC3)c1 (centres unmarked) [TCMDC-140338],59.86%
14,O=C(c1cccc(-c2noc(C(F)(F)F)n2)c1)N1CCN(C(=O)c2ccc3cc[nH]c3c2)CC1 [TCMDC-132422],0.1652%
15,CCCCCCCc1ccc(-c2c(C)[nH]c(C)c(Cl)c2=O)cn1 [TCMDC-135816],34.89%
16,Cc1cccc2[nH]c(-c3cccc(-c4cccc(NC(=O)c5cncn5C)c4)c3)nc12 [TCMDC-137063],85.59%
17,COc1ccc(C2CCC(NCCCCNC(=O)c3ccc(NC(=O)c4ccc(Cl)cc4)cc3)CC2)cc1 (centres unmarked) [TCMDC-138582],60.8%
18,O=C(Nc1ccc(Cn2ncc(N3CCCNCC3)c(Cl)c2=O)cc1)Nc1cccc(SC(F)(F)F)c1 [TCMDC-133321],-32.98%
19,COc1cc(F)c2ncc(C#N)c(CCN3CCC(NCc4ccc5c(c4)OCCO5)CC3)c2c1 [TCMDC-135367],11.13%
20,Cc1nc(Nc2ccc(C)c(Cl)c2)c2c(C)noc2n1 [TCMDC-125162],15.95%
